Sampled rows, rich in hits. Any-hit rate of the full collection: about 12%.
BAZ2B block: qHTS Assay for Inhibitors of BAZ2B; Bromodomain adjacent to zinc finger domain protein 2B (Homo sapiens), Q9UIF8; Potency, µM (series often up to 114 µM), without a hit: at the highest dose activity change, negative = inhibition, hits mostly inhibitors; AID 504333, 2011; 360,000 compounds, 4.4% hits; AlphaScreen BAZ2B-H3K14Ac peptide displacement; also: % is scaled to controls: 0 for no effect and ±100 for the full control effect; nearly all actives have a fitted effect of over 60% in size
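Multi-concentration screen (max 110 uM) measuring displacement of acetylated histone H3 peptide from BAZ2B by AlphaScreen, using 50 nM protein, 50 nM peptide and 10 ug/mL streptavidin donor plus Ni-chelate acceptor beads.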
Sfp inh: qHTS Assay for Inhibitors of Bacillus subtilis Sfp phosphopantetheinyl transferase (PPTase) | 4'-phosphopantetheinyl transferase ffp (Bacillus subtilis), Q9F4F7 | Biochemical Sfp PPTase activity, qHTS | Potency, µM, for the others: largest response in the series, negative = inhibition, usual class: inhibitors | 310,000 compounds, 3.5% hits;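 also: the enzyme is Sfp with the accession as filed and its product quenches rhodamine fluorescence; 0% = enzyme reaction without inhibitor and -100% = no enzyme wells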
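Reaction rates are the 30-min fluorescence difference (ex 525, em 598 nm) in wells containing 15 nM Sfp, 5 uM rhodamine-CoA and 12.5 uM BHQ-2-YbbR at pH 7.6 with 10 mM MgCl2.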
HP1b binding inh: HTS for Inhibitors of HP1-beta Chromodomain Interactions with Methylated Histone Tails; Chromobox protein homolog 1 (Homo sapiens), P83916; AlphaScreen HP1-beta / biotin-H3K9me3 peptide binding; Potency, µM (doses to about 114 µM), for the others: at the highest dose activity change, negative = inhibition, actives largely listed as inhibitors; 390,000 compounds, 0.56% hits; AID 540317, 2011; also: nearly all actives have a fitted effect of over 70% in size
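HP1-beta protein (50 nM final) preincubated 30 min at room temperature with biotinylated H3(1-18)K9me3 peptide (50 nM) in PBS pH 7.4, 0.01% Tween-20, then compound added for 30 min. AlphaScreen streptavidin donor/nickel chelate acceptor beads (10 ug/mL final), 30 min dark, luminescence read.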
JMJD2A Tudor: qHTS Assay for Inhibitors of JMJD2A-Tudor Domain. Potency, µM (series often up to 114 µM), without a hit: at the top dose activity change, negative = inhibition, most hits filed as inhibitors. 390,000 compounds, 4.4% hits. AlphaScreen JMJD2A-Tudor / H3K4me3 peptide binding; also: % is scaled to controls: 0 for no effect and ±100 for the full control effect; nearly all actives have a fitted effect of over 50% in size
G9a block: qHTS Assay for Inhibitors of Histone Lysine Methyltransferase G9a; 350,000 compounds, 8.8% hits; G9a H3K9 monomethylation, AlphaScreen, 2 h; Histone-lysine N-methyltransferase EHMT2 (Homo sapiens), Q96KQ7; Potency, µM (titrated, usually from 102 µM), without a hit: at the highest dose activity, negative = inhibition, actives largely listed as inhibitors; AID 504332, 2011; also: % is scaled to controls: 0 for no effect and ±100 for the full control effect; nearly all actives have a fitted effect of over 75% in size
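Using a bead-based AlphaScreen, monomethylated H3K9 product from 2 h room-temperature reactions (G9a 20 nM, peptide 500 nM, SAM 20 uM) was detected with 0.5 ug/mL rabbit anti-H3K9me1 antibody.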
PLK1 PBD inh: qHTS for Inhibitors of PLK1-PDB (polo-like kinase 1 - polo-box domain): Primary Screen | 360,000 compounds, 2.8% hits | Plk1 PBD binding of FITC phosphopeptide, fluorescence polarization | AID 720504, 2013 | Potency, µM, for inactives: max response, negative = inhibition, most hits filed as inhibitors; also: series mostly up to about 57 µM; % is scaled to controls: 0 for no effect and ±100 for the full control effect; nearly all actives have a fitted effect of over 65% in size
* hit, by the source's call; [ ] = another dose, or the depositor's remark. Calls follow the shape of the dose curve; as a rule, active = well fitted curve in the direction sought with a large enough effect; inconclusive = small, poorly fitted or top-dose-only effect, or another doubt; inactive = no such curve, though single readings can be large; an effect the other way counts as inactive or inconclusive. Potency is read from the fitted curve at half-maximal effect.

`CCN(CC)CCN(C(=O)c1c(F)cccc1F)c1nc2cc(C)cc(C)c2s1` gave Sfp inh -23%, HP1b binding inh 26%, JMJD2A Tudor inconclusive, G9a block 56µM* and PLK1 PBD inh 1%.
Screening Cc1ccc(S(=O)(=O)N2CCN(c3nc(-c4cccs4)nc4nc[nH]c34)CC2)cc1 returned HP1b binding inh 23% and JMJD2A Tudor -18%.
Screening CCOc1nc(Nc2ccc(OC)cc2)nc(OCC)n1 returned BAZ2B block 1%, Sfp inh 10%, HP1b binding inh -73%, JMJD2A Tudor 79µM*, G9a block 15%[59 µM] and PLK1 PBD inh -8%.
`CCCN1CCN(CCCNC(=O)c2ccc(CS(=O)c3ccc(OC)cc3)o2)CC1` (stereo not given) gave BAZ2B block -1%, Sfp inh 16%, HP1b binding inh 32%, JMJD2A Tudor 1%, G9a block 40% and PLK1 PBD inh -19%.
`COc1cccc(C(=O)O/N=C(\N)c2ccccn2)c1OC` gave BAZ2B block 3%, Sfp inh 0%, HP1b binding inh 21%, JMJD2A Tudor inconclusive, G9a block 13%[2.33 µM] and PLK1 PBD inh 24µM*.
CCCCCn1c(CN2CCN(c3ccc(OC)cc3)CC2)nc2c1c(=O)[nH]c(=O)n2C was read as BAZ2B block -35%, HP1b binding inh 16%, JMJD2A Tudor inconclusive and G9a block inconclusive.
For Cc1ccc(S(=O)(=O)NC(CC(=O)NC2CCCC2)c2ccco2)cc1 (stereo not given) the results were BAZ2B block 0%, Sfp inh inconclusive, HP1b binding inh 23%, JMJD2A Tudor -7%, G9a block 8%[59 µM] and PLK1 PBD inh -3%.
For Cc1ccccc1-n1ncc2c1CC(C)(C)CC2NC(=O)c1cn[nH]c1C (stereo not given) the results were BAZ2B block -9%, Sfp inh 17%, HP1b binding inh 14%, JMJD2A Tudor inconclusive, G9a block -4% and PLK1 PBD inh 30µM*.
For COc1ccc(C(=O)NC(=S)Nc2nc(C)c(C(=O)N(C)C)s2)cc1 the results were BAZ2B block inconclusive, Sfp inh 63µM*, HP1b binding inh 4%, JMJD2A Tudor -26%, G9a block inconclusive and PLK1 PBD inh -13%.
`CCc1nnc(NC(=O)CSc2nnc(COc3cccc(C)c3)o2)s1` gave BAZ2B block -1%, Sfp inh inconclusive, HP1b binding inh 44%, JMJD2A Tudor -4%, G9a block inconclusive and PLK1 PBD inh 0%.
Screening CCOc1ccc2nc(Cl)c(C3CC(c4ccccc4)=NN3C(=O)CCC(=O)O)cc2c1 (stereo not given) returned BAZ2B block -6%, HP1b binding inh 21%, JMJD2A Tudor -30% and G9a block 11%[59 µM].
Screening CCS(=O)(=O)C1=NSC2=NC(=O)/C(=C\c3ccc(OS(=O)(=O)c4ccccc4)c(OC)c3)C(=N)N21 returned BAZ2B block 50µM*, Sfp inh -11%, HP1b binding inh -5%[57 µM], JMJD2A Tudor 56µM*, G9a block 40µM* and PLK1 PBD inh 27µM*.
Screening CCc1nc2ccc(C(=O)NCCc3ccccn3)cn2c1N(C)Cc1cccs1 returned PLK1 PBD inh -2%.

Screening data from PubChem.
